Test results published in PubChem BioAssay (NCATS).
Inconclusive results are not listed. Activity calls are given as the source filed them. Calls follow the shape of the dose curve; as a rule, active = well fitted curve in the direction sought with a large enough effect; inconclusive = small, poorly fitted or top-dose-only effect, or another doubt; inactive = no such curve, though single readings can be large; an effect the other way counts as inactive or inconclusive.

Assays:
[1] = target: Glutathione peroxidase 1 (Homo sapiens) (UniProt P07203); experiment: Primary qHTS Assay for Inhibitors of Recombinant Selenoprotein Glutathione Peroxidase 1 (GPX1) (AID 1845191); also: nearly all actives have a fitted effect of over 65% in size
Outline: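 10 nM GPX1 + cpd, 30 min RT; start w/ 1 mM GSH, 0.5 mM cumene hydroperoxide, 0.5 mM NADPH, 100 nM GR, 0.01% BSA; buffer 50 mM Tris-HCl pH 7.5, 2 mM EDTA, 150 mM NaCl; Fl 340/450, 0 & 15 min.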

[2] = target: Phospholipid hydroperoxide glutathione peroxidase GPX4 (Homo sapiens) (UniProt P36969); experiment: Primary qHTS Assay for Inhibitors of Recombinant Selenoprotein Glutathione Peroxidase 4 (GPX4) (AID 1845192); also: nearly all actives have a fitted effect of over 65% in size
Outline: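 NADPH consumption, followed by fluorescence at 340/450 nm between 0 and 15 min, reports GPX4 activity via coupled glutathione reductase (100 nM). Enzyme 200 nM was pre-exposed to compound 30 min; 0.5 mM cumene hydroperoxide and 1 mM GSH served as substrates.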

[3] = target: Luciferin 4-monooxygenase (Photinus pyralis) (UniProt P08659); experiment: Primary firefly luciferase (FLuc) qHTS assay for identification of artifact compounds. (AID 1845220); also: nearly all actives have a fitted effect of over 60% in size
Outline: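 Cell-free, 1536-well qHTS. Buffer pH 7.6 with 0.01% Tween-20 and 0.05% BSA; 10 uM D-luciferin, 10 uM ATP; 10 nM P. pyralis luciferase; luminescence after 5 min.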

[4] = tested on: Nanoluciferase (engineered Oplophorus gracilirostris luciferase); experiment: Primary Nanoluciferase (NLuc) qHTS assay for identification of artifact compounds. (AID 1845222); also: series mostly up to about 54 µM
Outline: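 Compounds are pinned into diluted (1:55) conditioned medium of NLuc-expressing S16 cells and held 15 min at room temperature protected from light. Nano-Glo substrate follows, and luminescence is read 5 min later.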

[5] = Primary redox qHTS assay for identification of artifact compounds. (AID 1845223)
Outline: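 Amplex Red (25 uM) and HRP (250 mU/mL) in HBSS, with compounds for 15 min, then 250 uM DTT for 30 min, room temperature, dark. Fluorescence 525/598 nm read; normalized to DMSO and 10 uM DA3003; Hill fit.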

[6] = Primary fluorescence-based thiol-reactive (MSTI) qHTS assay for identification of artifact compounds. (AID 1845221);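 also: series mostly up to about 54 µM; thiol-reactive compounds lower the probe fluorescence signal; nearly all actives have a fitted effect of over 65% in size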
Outline: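 Curve-fitted percent inhibition (4-parameter Hill) derived from fluorescence, Ex 525/Em 598 nm, scaled with Acetyl-MSTI and MSTI; 1 h incubation at room temperature.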

Measured: Potency

Chain of Glutathione peroxidase 1 (Homo sapiens) (P07203 whole entry, looked up): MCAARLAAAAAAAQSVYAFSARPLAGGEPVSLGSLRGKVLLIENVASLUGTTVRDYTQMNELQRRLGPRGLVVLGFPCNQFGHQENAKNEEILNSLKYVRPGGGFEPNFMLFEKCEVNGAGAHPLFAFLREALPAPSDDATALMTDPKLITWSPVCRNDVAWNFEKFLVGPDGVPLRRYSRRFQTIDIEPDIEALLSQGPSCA
Chain of Phospholipid hydroperoxide glutathione peroxidase GPX4 (Homo sapiens) (P36969 whole entry, looked up): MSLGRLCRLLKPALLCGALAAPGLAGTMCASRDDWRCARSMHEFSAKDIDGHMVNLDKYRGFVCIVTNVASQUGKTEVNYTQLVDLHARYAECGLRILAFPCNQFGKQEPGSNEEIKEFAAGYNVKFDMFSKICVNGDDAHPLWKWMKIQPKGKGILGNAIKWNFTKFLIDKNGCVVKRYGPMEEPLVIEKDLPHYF

OC1CCC(Nc2nc(-c3ccccc3)nc3[nH]ccc23)CC1 (centres undefined)
inactive: [1] | [2] | [3] | [4] | [5]

CC1(C(=O)Nc2ccc(F)nc2)CCCN1c1nc(Nc2cc(C3CC3)[nH]n2)c2cccn2n1 (centres undefined)
inactive: [1] | [2] | [3] | [4] | [5]

C#CCNCc1cc2cc(OCc3ccccc3)ccc2[nH]1
inactive: [1] | [2] | [3] | [4] | [5]

O=C(NC1CCN(CCCCC2(C(=O)NCC(F)(F)F)c3ccccc3-c3ccccc32)CC1)c1ccccc1-c1ccc(C(F)(F)F)cc1
inactive: [1] | [2] | [3] | [4] | [5]

CC1(CO)CC2C(O)C3=C(CC(C)(O)C2C1)C(=O)OC3 (centres undefined)
inactive: [1] | [2] | [3] | [4] | [5]

CCCc1cc(C)[nH]c(=O)c1CNC(=O)c1cc(-c2ccc(N3CCN(C(C)C)CC3)nc2)cc2c1cnn2C(C)C
inactive: [1] | [2] | [3] | [4] | [5]

CN(C)c1cccc(Oc2cnc(Nc3cccc(O)c3)nc2)c1
inactive: [1] | [2] | [3] | [4] | [5]

COc1cc(OC)c(NC(=O)c2ccc(Cc3cc4c(cc3C)C(C)(C)CCC4(C)C)o2)c(OC)c1
inactive: [1] | [2] | [3] | [4] | [5]

COc1ccc(N(C(=O)Nc2c(C)cccc2C)c2cc(Nc3ccc(N4CCN(C)CC4)cc3)ncn2)c(OC)c1
inactive: [1] | [2] | [3] | [4] | [5]

COc1cccc(NCCC2(c3ccccc3)CC(C)(C)OC(C)(C)C2)c1
inactive: [1] | [2] | [3] | [4] | [5]

N#Cc1cnc2c(Cl)cc(NCc3cn(CCN4CCCCCC4)nn3)cc2c1Nc1ccc(F)c(Cl)c1
inactive: [1] | [2] | [3] | [4] | [5]

Cc1c(C(=O)NCc2cccnc2)nn(-c2ccc(Cl)cc2Cl)c1-c1ccc(Cl)cc1
inactive: [1] | [2] | [3] | [4] | [5]

C=C1C(=O)OC2C=C(C)CC/C=C(\CO)CC(O)C12 (centres undefined)
inactive: [1] | [2] | [3] | [4] | [5]

O=C(N[C@H]1CCN(C(=O)c2cc(C(F)(F)F)cc(C(F)(F)F)c2)[C@H](Cc2ccc(Cl)cc2)C1)c1ccnc2ccccc12
inactive: [1] | [2] | [3] | [4] | [5]

Cc1onc(-c2ccccc2)c1C(=O)N1CCN(c2ccc([N+](=O)[O-])cc2Cl)CC1
inactive: [1] | [2] | [3] | [4] | [5]

COc1ccc([C@H](Cc2ccncc2)c2ccccc2)cc1OC1CCCC1
inactive: [1] | [2] | [3] | [4] | [5]

Cc1c(F)ccc(C(=O)Nc2cc([N+](=O)[O-])ccc2N2CCN(C)CC2)c1Cl
inactive: [1] | [2] | [3] | [4] | [5]

O=C(c1c(F)ccc(NS(=O)(=O)N2CC[C@@H](F)C2)c1F)c1c[nH]c2ncc(-c3cnc(C4CC4)nc3)cc12
inactive: [1] | [2] | [3] | [4] | [5]

COC(=O)C[C@H]1[C@]2(C)C3=C(C)[C@H](c4ccoc4)C[C@H]3O[C@@H]2[C@H](O)C2[C@](C)(C(=O)OC)C=CC(=O)[C@@]21C (some centres undefined)
inactive: [1] | [2] | [3] | [4] | [5]

Clc1ncoc1-c1c[nH]c2ccccc12
inactive: [1] | [2] | [3] | [4] | [5]

COC(=O)c1sccc1S(=O)(=O)Nc1ccc(Nc2ccccc2)cc1OC
inactive: [1] | [2] | [3] | [4] | [5]

COc1ccc(OC)c(-c2ccc(NC(=O)c3ccncc3F)cc2)c1
inactive: [1] | [2] | [3] | [4] | [5]

COC1CC(=O)C23C(=O)NC(CC(C)C)C2C(C)C(C)=CC3/C=C(\C)CCCC1O (centres undefined)
inactive: [1] | [2] | [3] | [4] | [5]

O[C@@](Cc1ncc(CC2(C(F)(F)F)CC2)[nH]1)(c1ccc(-n2cccn2)cc1)C(F)(F)F
inactive: [1] | [2] | [3] | [4] | [5]

CN1CCN(C2=Nc3ccccc3Nc3ccc(Cl)cc32)CC1
inactive: [1] | [2] | [3] | [4] | [5]

C=C1C(=O)O[C@@H]2C3=C(C)CCC[C@]3(C)CC[C@@]12O
inactive: [1] | [2] | [3] | [4] | [5]

COc1nc2ccc(Br)cc2cc1[C@@H](c1ccccc1)[C@@](O)(CCN(C)C)c1cccc2ccccc12
inactive: [1] | [2] | [3] | [5]

CC(C)C[C@@H](C(=O)N[C@@H](Cc1ccc(OCc2ccccc2)cc1)C(=O)NC(C)(C)C)N(C)Cc1ccc(C(C)(C)C)cc1
inactive: [1] | [2] | [3] | [4] | [5]

O=S(=O)(Cc1ccccc1)Nc1ccc(-c2ccc3c(cnn3-c3ccc(F)cc3)c2)c(C(F)(F)F)c1
inactive: [1] | [2] | [3] | [4] | [5]

COc1cc(CCO)ccc1O[C@@H]1O[C@H](CO)[C@@H](O)[C@H](O)[C@H]1O
inactive: [1] | [2] | [3] | [4] | [5]

C/C1=C\CCC2=CC(OC2=O)C(C)(C)/C=C/C1=O (centres undefined)
inactive: [1] | [2] | [3] | [4] | [5]

C/C=C(/C)C(=O)O[C@H]1C=C(CO)C(=O)[C@H](OC(=O)/C(C)=C/CO)[C@H]1C(C)C
inactive: [1] | [2] | [3] | [4] | [5]

O=C(Nc1cccnc1)c1cc(-c2ccnc(F)c2)ccc1OCc1ccccc1
inactive: [1] | [2] | [3] | [4] | [5]

Cc1cnc(-c2ccccc2C(C)C)nc1NCc1ccc(-n2ccnn2)cc1
inactive: [1] | [2] | [3] | [5]

COc1c2c(c(C)c3c1C(=O)OC3)O[C@@]1(C)C[C@@H](OC(C)=O)[C@]34O[C@](OC)(CC[C@]3(C)[C@H]1C2)OC4(C)C
inactive: [1] | [2] | [3] | [4] | [5]

COC(=O)c1ccc2c(c1)nc(NC(=O)c1ccccc1)n2CCCc1ccccc1
inactive: [1] | [2] | [3] | [4] | [5]

NC(=O)c1ccccc1Nc1ccnc(Nc2cccc(O)c2)n1
inactive: [1] | [2] | [3] | [4] | [5]

O=C1NC(=O)C(c2cnc3ccccn23)=C1c1cn2c3c(cc(F)cc13)CN(C(=O)N1CCCCC1)CC2
inactive: [1] | [2] | [3] | [4] | [5]

Cc1cc(C)c2c(c1)C(N(Cc1cc(C(F)(F)F)cc(C(F)(F)F)c1)c1nnn(C)n1)CCCN2CC1CCC(C(=O)O)CC1 (centres undefined)
inactive: [1] | [2] | [3] | [4] | [5]

Cc1nc(Nc2cnn(C3CCNCC3)c2)nc2c1N(C)C(=O)c1cc3ccccc3cc1N2C
inactive: [1] | [2] | [6]

C=C1C(=O)O[C@@H]2[C@H]1CC(=O)[C@H](C)[C@@](O)(C(=O)/C=C/C)[C@H]2OC(=O)C(C)CC (some centres undefined)
inactive: [1] | [2] | [3] | [4] | [5]

CCC(C)/C=C(C)/C=C/C1=CC2=C(Cl)C(=O)C(C)(OC(C)=O)C(=O)C2(O)C(OC)O1 (centres undefined)
inactive: [1] | [2] | [3] | [4] | [5]

Cc1[nH]c2ccc(F)cc2c1-c1nc2c3cccnc3c3ncccc3c2[nH]1
inactive: [1] | [2] | [3] | [4] | [5]

CC(C)(C)OC(=O)c1ncn2c1C(C)(C)Nc1ccccc1-2
inactive: [1] | [2] | [3] | [4] | [5]

CCn1c(=O)c(-c2ccc(-c3cncs3)cc2Cl)cc2cnc(Nc3ccc(N4CCN(C)CC4)cc3)nc21
inactive: [1] | [2] | [3] | [4] | [5]

C=C1CCC2[C@](C)(CCC[C@@]2(C)C=O)[C@H]1CC/C(C)=C/CO (some centres undefined)
inactive: [1] | [2] | [3] | [4] | [5]

O=C(NO)c1cnc(N2CCN(S(=O)(=O)c3ccc4ccccc4c3)CC2)nc1
inactive: [1] | [2] | [3] | [4] | [5]

C/C(=N\N=C(N)N)c1cc(NC(=O)CCCCCCCCC(=O)Nc2cc(/C(C)=N/N=C(N)N)cc(/C(C)=N/N=C(N)N)c2)cc(/C(C)=N/N=C(N)N)c1
inactive: [1] | [2] | [6] | [4]

C=CC(=O)N1CC(N2CCN(C(=O)CNc3cc(C4CC4)c(Cl)cc3O)CC2)C1
inactive: [1] | [2] | [3] | [4] | [5]

Cn1nc(C(C)(C)C)cc1C(=O)N[C@@H](Cc1cccc(Cl)c1)C(=O)NCC#N
inactive: [1] | [2] | [3] | [4] | [5]

CC1(C)CC[C@]2(C(=O)O)CC[C@]3(C)C(=CCC4[C@@]5(C)C[C@@H](O)[C@H](O)C(CO)(CO)C5CC[C@]43C)C2[C@@H]1O (some centres undefined)
inactive: [1] | [2] | [3] | [4] | [5]

COc1cc2ncnc(Nc3ccc(F)c(Cl)c3)c2cc1O
inactive: [1] | [2] | [3] | [5]
